Data reported in the supplement of paper PMC12645437, “Orthogonal IMiD-Degron Pairs Induce Selective Protein Degradation in Cells” (ACS Chemical Biology, 2025).
The full ranking holds about 8,300 sequences; the median of “log2 fold change of degron read counts, EGFP-low vs EGFP+ sorted cells (limma voom), compound-induced degradation” is about -1.1, and the highest 2% start at about 3.2. What follows is part of a selection rich in the highest values, with near analogues and random picks from the rest.

T1: CRBN, Q96SW2
T1 chain: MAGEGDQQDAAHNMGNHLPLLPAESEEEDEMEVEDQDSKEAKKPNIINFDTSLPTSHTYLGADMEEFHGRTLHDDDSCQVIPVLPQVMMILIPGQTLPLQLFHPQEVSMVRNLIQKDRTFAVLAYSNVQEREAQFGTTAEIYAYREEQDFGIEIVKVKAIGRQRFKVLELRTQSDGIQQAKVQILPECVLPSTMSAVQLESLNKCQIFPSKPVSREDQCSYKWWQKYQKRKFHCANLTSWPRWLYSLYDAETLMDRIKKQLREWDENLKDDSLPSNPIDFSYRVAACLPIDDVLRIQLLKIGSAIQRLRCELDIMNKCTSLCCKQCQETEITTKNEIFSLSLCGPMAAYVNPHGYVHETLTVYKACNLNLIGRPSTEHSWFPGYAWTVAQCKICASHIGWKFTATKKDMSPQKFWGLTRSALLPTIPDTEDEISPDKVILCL


Target: T1, CRBN, Q96SW2
Assay: log2 fold change of degron read counts, EGFP-low vs EGFP+ sorted cells (limma voom), compound-induced degradation; higher = more compound-induced degradation of the degron-EGFP fusion; degrons are variants of IKZF1/3 zinc finger 2; compound dose not given here
Conditions: Jurkat, 18 h
[1] = compound: compound 19 (5-tert-butyl-thalidomide)
[2] = compound: compound 22 (5-morpholino-thalidomide)
[3] = compound: compound 33 (diphenyl IMiD analogue)
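Also: pooled lentiviral library of zinc finger degron-EGFP fusions in mCherry-positive Jurkat cells, FACS-sorted after compound exposure, with degron abundance counted by next-generation sequencing.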

| Sequence | log2 fold change of degron read counts [1] | log2 fold change of degron read counts [2] | log2 fold change of degron read counts [3] | log2 fold change of degron read counts (compound: thalidomide) |
| --- | --- | --- | --- | --- |
| FACDQCGAYFTQKGNLLRHIKL [46F_47A_49D_50Q_52G_53A_54Y_55F_67L_, Q9UKT9] | -1.75 | -2.34 | -1.85 | -2.43 |
| FLCSVCGHQFTQKGNLLRHIKL [46F_47L_49S_50V_52G_53H_54Q_55F_67L_, Q9UKT9] | -2.83 | -2.7 | -2.54 | -2.76 |
| FKCDQCGACFTQKGNLLRHIKL [46F_47K_49D_50Q_52G_53A_54C_55F_67L_, Q9UKT9] | -2.75 | -3.31 | -3.66 | -3.24 |
| FLCPQCGAIFTQKGNLLRHIKL [46F_47L_49P_50Q_52G_53A_54I_55F_67L_, Q9UKT9] | -1.63 | -1.54 | -0.716 | -0.881 |
| FKCDICGASFTQKGNLLRHIKL [46F_47K_49D_50I_52G_53A_54S_55F_67L_, Q9UKT9] | -0.288 | -2.66 | -3.19 | -1.69 |
| FACDVCGAQFTQKGNLLRHIKL [46F_47A_49D_50V_52G_53A_54Q_55F_67L_, Q9UKT9] | 1.75 | -0.392 | -1.04 | -1.67 |
| FMCEICGAVFTQKGNLLRHIKL [46F_47M_49E_50I_52G_53A_54V_55F_67L_, Q9UKT9] | -1.1 | -0.16 | 2.5 | 1.37 |
| FSCEICGAVFTQKGNLLRHIKL [46F_47S_49E_50I_52G_53A_54V_55F_67L_, Q9UKT9] | 2.73 | 1.89 | 2.49 | 1.44 |
| FFCEICGAVFTQKGNLLRHIKL [46F_47F_49E_50I_52G_53A_54V_55F_67L_, Q9UKT9] | 3.46 | 3.76 | 2.2 | 1.64 |
| FCCEICGAVFTQKGNLLRHIKL [46F_47C_49E_50I_52G_53A_54V_55F_67L_, Q9UKT9] | 1.77 | 1.91 | 2.47 | 2.16 |
| FYCEICGAVFTQKGNLLRHIKL [46F_47Y_49E_50I_52G_53A_54V_55F_67L_, Q9UKT9] | 3.66 | 3.6 | 2.79 | 1.07 |
| FECEICGAVFTQKGNLLRHIKL [46F_47E_49E_50I_52G_53A_54V_55F_67L_, Q9UKT9] | -0.462 | -0.764 | 1.98 | 2.39 |
| FNCEICGAVFTQKGNLLRHIKL [46F_47N_49E_50I_52G_53A_54V_55F_67L_, Q9UKT9] | 1.15 | -0.231 | 0.00137 | -0.335 |
| FTCEICGAVFTQKGNLLRHIKL [46F_47T_49E_50I_52G_53A_54V_55F_67L_, Q9UKT9] | 0.417 | 1.97 | 2.08 | 2.64 |
| FGCEICGAVFTQKGNLLRHIKL [46F_47G_49E_50I_52G_53A_54V_55F_67L_, Q9UKT9] | 2.88 | 2.6 | 2.14 | 1.13 |
| FWCEICGAVFTQKGNLLRHIKL [46F_47W_49E_50I_52G_53A_54V_55F_67L_, Q9UKT9] | 3.33 | 3.51 | 2.5 | 0.916 |
| FACEICGAVFTQKGNLLRHIKL [46F_47A_49E_50I_52G_53A_54V_55F_67L_, Q9UKT9] | 3.29 | 2.39 | 1.27 | 0.606 |
| FHCEICGAVFTQKGNLLRHIKL [46F_47H_49E_50I_52G_53A_54V_55F_67L_, Q9UKT9] | 1.69 | 1.65 | 1.31 | 0.109 |
| FVCPICGRLFTQKGNLLRHIKL [46F_47V_49P_50I_52G_53R_54L_55F_67L_, Q9UKT9] | -1.24 | -0.36 | 0.85 | 1.08 |
